Screening results (PubChem)
Most compounds without a hit are left out; they make up all but 10% or so of the library.
JMJD2A Tudor – qHTS Assay for Inhibitors of JMJD2A-Tudor Domain. Potency, µM (highest dose often 114 µM), without a hit: at the top dose activity change, negative = inhibition, hits mostly inhibitors. AlphaScreen JMJD2A-Tudor / H3K4me3 peptide binding. 390,000 tested, 4.4% active. Lysine-specific demethylase 4A (Homo sapiens), O75164; note: potency is the fitted concentration of half-maximal effect; % is set by controls: 0 for no effect and ±100 for the full control effect; nearly all actives have a fitted effect of over 50% in size
G9a block – qHTS Assay for Inhibitors of Histone Lysine Methyltransferase G9a. G9a H3K9 monomethylation, AlphaScreen, 2 h. Potency, µM (doses to about 102 µM), inactives show top-dose activity, negative = inhibition, most hits filed as inhibitors. 350,000 tested, 8.8% active. AID 504332, 2011. Histone-lysine N-methyltransferase EHMT2 (Homo sapiens), Q96KQ7; note: potency is the fitted concentration of half-maximal effect; % is set by controls: 0 for no effect and ±100 for the full control effect; nearly all actives have a fitted effect of over 75% in size
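Using a bead-based AlphaScreen, monomethylated H3K9 product from 2 h room-temperature reactions (G9a 20 nM, peptide 500 nM, SAM 20 uM) was detected with 0.5 ug/mL rabbit anti-H3K9me1 antibody.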
BAZ2B block – qHTS Assay for Inhibitors of BAZ2B | AID 504333, 2011 | 360,000 tested, 4.4% active | Bromodomain adjacent to zinc finger domain protein 2B (Homo sapiens), Q9UIF8 | Potency, µM (series often up to 114 µM), without a hit: top-dose activity change, negative = inhibition, most hits filed as inhibitors | AlphaScreen BAZ2B-H3K14Ac peptide displacement; note: potency is the fitted concentration of half-maximal effect; % is set by controls: 0 for no effect and ±100 for the full control effect; nearly all actives have a fitted effect of over 60% in size
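AlphaScreen displacement of biotin-H3(5-23)K14Ac peptide (50 nM final) from BAZ2B (50 nM final) in PBS pH 7.4, 0.01% Tween-20; complex preformed 30 min RT, then compounds (top 110 uM) 30 min RT, beads 20 min dark.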
CtBP-E1A inh – qHTS Assay for Inhibitors of the CtBP/E1A Interaction | AlphaScreen GST-E1A/His-CtBP binding, 1536-well; hits give low values | activity change, % (concentration not given with the values) | 340,000 tested, 0.49% active | AID 651724, 2012; in the data active = activity change below about -65%; inconclusive = mostly about -30% to -63%; note: % is set by controls: 0 for no effect and ±100 for the full control effect
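GST-E1A and His-tagged CtBP (125 nM each as 5X stock) were preincubated with pin-transferred compound for 2 h at 37 °C in the dark, then glutathione donor and nickel acceptor beads were added for 1 h before AlphaScreen reading.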
Six1-Eya2 inh – qHTS Assay for Inhibitors of the Six1/Eya2 Interaction. Homeobox protein SIX1 (Homo sapiens) + Protein phosphatase EYA2 (Homo sapiens), …. AlphaScreen GST-Six1/His-Eya2 binding, biochemical; hits give low values. activity change, % (test concentration not listed). 360,000 tested, 0.56% active; in the data active = activity change below about -65%; inconclusive = mostly about -30% to -63%; note: % is set by controls: 0 for no effect and ±100 for the full control effect
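Six1/Eya2 binding was read as AlphaScreen signal after compounds were pinned into GST-Six1 plus His-tagged Eya2 (5X stock 250/500 nM) in pH 8.0 Tris/NaCl/TCEP buffer, beads added, then incubated 1 h, 37 C, dark.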
HP1b binding inh – HTS for Inhibitors of HP1-beta Chromodomain Interactions with Methylated Histone Tails. AlphaScreen HP1-beta / biotin-H3K9me3 peptide binding. Potency, µM (doses to about 114 µM), for inactives: at the top dose activity change, negative = inhibition, most hits filed as inhibitors. 390,000 tested, 0.56% active. AID 540317, 2011; note: potency is the fitted concentration of half-maximal effect; nearly all actives have a fitted effect of over 70% in size
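AlphaScreen: HP1-beta (50 nM) preformed 30 min with biotin-H3(1-18)K9me3 peptide (50 nM) in PBS pH 7.4, 0.01% Tween-20. Compound added for 30 min at RT, then streptavidin donor/nickel chelate acceptor beads (10 ug/mL) for 30 min.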
Starred values were filed as active, the others as inactive; ? = inconclusive; . = not tested or not shown; [ ] = remark or other dose. Unless noted, calls come from the whole dose curve; as a rule, active = well fitted inhibition curve with a large enough effect; inconclusive = small, poorly fitted or top-dose-only effect; inactive = no such curve, though single readings can be large or run the other way.

SMILES	JMJD2A Tudor	G9a block	BAZ2B block	CtBP-E1A inh	Six1-Eya2 inh	HP1b binding inh
CC1CCN(C(=O)c2cc(-c3ccco3)on2)CC1	-13%	?	0%	5	6	1%
Cc1nnc(N2C(=O)C(O)=C(C(=O)c3ccco3)C2c2cccc([N+](=O)[O-])c2)s1 (centres undefined)	-28%	21%	-12%	0	20	29%
O=S(=O)(c1ccc(NC(=S)NCCc2ccccc2)cc1)N1CCOCC1	-6%	22%[59 µM]	-8%	-18	-10	42%
Cc1cccc(NC(c2nnc(-c3ccccc3)o2)c2ccc(F)cc2Cl)c1C (centres undefined)	-18%	5%[59 µM]	-7%	.	.	-18%
NC(=O)CSC1=N/C(=C\c2ccco2)C(=O)N1c1ccc(OC(F)F)cc1	?	?	-37%	-11	-11	22%
O=C(/C=C/c1ccco1)NC(=S)Nc1ccc(N2CCCC2)cc1	?	?	10µM*	-21	?	35µM*
CCn1c(-c2cc(-c3cccc(OC)c3)nc3ccccc23)n[nH]c1=S	-36%	1.1µM*	?	-9	-14	-2%
CCc1nn(CC(=O)Nc2c(C)cccc2C)c(=O)c2cc3sccc3n12	-10%	-8%[59 µM]	2%	.	.	25%
COc1ccc(OC)c2sc(NC(=O)C3=COCCO3)nc12	-4%	-6%	7%	-8	-2	33%
Cc1ccc(N(Cc2cccs2)C(=O)c2ccc(Br)o2)cc1	10%	-5%[59 µM]	-27%	.	.	4%
C(=N\Nc1nc2ccccc2[nH]1)/c1ccccn1	?	60%[59 µM]	25µM*	.	?	27%
Cc1[nH]c2ccc3ncccc3c2c1C	-22%	?	50µM*	-7	-13	27%
CC(=O)c1cccc(OCc2cc(C(=O)N(C)CCC3CCOCC3)no2)c1	11%	45µM*	-3%[57.1 µM]	6	0	35%
CCc1ccc(OCC(=O)N/N=C\c2ccco2)c([N+](=O)[O-])c1	?	-12%[59 µM]	45µM*	2	0	?
COc1ccc(NS(=O)(=O)c2cc(NC(=O)c3ccc(=O)[nH]c3)ccc2N2CCCC2)cc1	?	.	40µM*	?	-19	-14%
CCn1cc(C(=O)N2CCN(c3ccc(F)cc3)CC2)c(=O)c2cc(S(=O)(=O)N3CCOCC3)ccc21	-1%	-12%[59 µM]	.	.	.	37%
CCCC[C@@H](NC(=O)[C@@H](Cc1cn(C(=O)OC)c2ccccc12)NC(=O)[C@H](CC(C)(C)C)NC(=O)N1[C@H](C)CCC[C@@H]1C)C(=O)O	.	21%[59 µM]	.	.	.	.
NS(=O)(=O)c1ccc(NC(=O)/C=C/c2ccco2)cc1	-28%	45µM*	-29%	-6	-12	?
CSc1ccc(/C=N/Nc2nc(C)cc(=O)[nH]2)cc1	?	1%	-6%	?	-18	15%
CCCC(=O)N1CCc2cc(OC)c(OC)cc2C1COc1ccc2c(C)cc(=O)oc2c1 (centres undefined)	1%	20%[59 µM]	4%	.	.	49%
CN1C(=O)/C(=C2\SC(N3CCCCCC3)=NC2=O)c2ccccc21	40µM*	40µM*	?	-18	-1	?
COc1cccc(NC2=C(NCCO)C(=O)c3ccccc3C2=O)c1	50µM*	-2%[0.501 µM]	35µM*	?	?	?
COc1cc2nc(N(CCCN(C)C)C(=O)c3ccc(S(=O)(=O)N4CCc5ccccc5C4)cc3)sc2cc1OC	-16%	40µM*	-37%	-12	-25	3%
COc1cc2nc(N3CCN(c4cc(C)ccc4C)CC3)nc(N)c2cc1OC	?	50µM*	50µM*	-13	1	-15%
COc1ccc(S(=O)(=O)NCCc2nnc3ccc(SCC(=O)Nc4cc(C)cc(C)c4)nn23)cc1	-13%	-6%[59 µM]	-16%	.	.	29%
SMILES	JMJD2A Tudor	G9a block	BAZ2B block	CtBP-E1A inh	Six1-Eya2 inh	HP1b binding inh
Cc1cc(C(F)F)n2nc(C(=O)Nc3cc(Cl)ccc3C)nc2n1	-3%	0%[59 µM]	0%	.	.	33%
NC1(C(=O)O)CCc2cc(P(=O)(O)O)ccc21 (centres undefined)	.	-2%[59 µM]	.	.	.	.
Cc1cc(C)cc(Oc2cc(NC(=O)c3cn(C)nc3C)cc([N+](=O)[O-])c2)c1	-12%	4%	9%	-10	-3	1%
Cc1ccc([N+](=O)[O-])c(-c2n[nH]c(=S)n2-c2cccc(Cl)c2)c1	?	2µM*	-39%	3	-9	7%
COc1ccc(S(=O)(=O)c2cnc3ccc(Cl)cc3c2N2CCCCC2C)cc1 (centres undefined)	-3%	0%[59 µM]	-15%	.	.	31%
O=C(CCS(=O)(=O)c1ccccc1)Nc1ncc([N+](=O)[O-])s1	-6%	45µM*	-1%	-15	0	7%
Cn1cc(-c2cc3n(n2)CCC(=O)N3CCCC(=O)Nc2ccccc2F)c2ccccc21	?	-5%[59 µM]	-12%	.	.	27%[57 µM]
c1ccc(NC2=Nc3cccc4cccc2c34)cc1	-13%[57.1 µM]	25µM*	?	-12	-17	-14%
Cc1ccc(N(C)S(=O)(=O)c2ccc3[nH]cc(C(=O)O)c(=O)c3c2)cc1C	-28%	-12%[59 µM]	-19%	.	.	15%
COc1ccc(CNCC(=O)Nc2cccc(S(N)(=O)=O)c2)cc1	0.71µM*	-142%[59 µM]	56µM*	5	5	7%
COCCn1c(SCC(=O)c2ccccc2)nc2cc(C(=O)NC3CCCC3)ccc2c1=O	-13%	3%[59 µM]	3%	.	.	7%
CCN(CC)S(=O)(=O)c1ccc(N=Nc2cc(C)cc(Br)c2O)cc1	?	.	.	-1	0	?
